The list is not random: actives were taken first. Their share in the collection is about 1.1%.
GalR3 antag – GalR3 antagonists in HEK293 cells, primary screen, cell-based, fluorescence readout. Galanin receptor type 3 (Homo sapiens), O60755. HEK293 GalR3-CNG cAMP membrane potential fluorescence; galR3 body fused to GalR1 C-terminus. inhibition, % at 3 µM. 360,000 compounds, 0.44% hits. AID 651719, 2012;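 active = inhibition above the screen-wide average plus 3 SD, cut at about 13% in these data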;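 note: forskolin and galanin both at EC90 stimulate the cells; cAMP rise reported by CNG channel membrane potential dye signal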
NCOA3 inh – SRC3 coactivator transcriptional activity inhibitors, primary screen, cell-based, luminescence. Nuclear receptor coactivator 3 (Homo sapiens), Q9Y6Q9. HEK293 GAL4-SRC3 luciferase reporter. inhibition, % at 3.6 µM. 360,000 compounds, 0.17% hits. AID 588352, 2011;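 active = inhibition above a per-campaign cutoff, the mean of all compounds plus 3 SD, cut at about 60% in these data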;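 note: higher means less SRC3-driven luciferase light from the GAL4 reporter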
SRC2 inh – inhibition of GAL4-SRC2 driven luciferase reporter, primary screen, SRC2 inhibitor project, cell-based, luminescence; HEK293 GAL4-SRC2 luciferase reporter; inhibition, % at 9 µM; 370,000 compounds, 0.17% hits; AID 651957, 2012;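 active = inhibition above the mean inhibition of all tested compounds plus 3 SD, set per campaign, cut at about 52% in these data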
LRH-1 inv ag – LRH-1 (NR5A2) inverse agonists, primary screen, cell-based, luminescence, HEK293T, StAR-luciferase reporter; AID 602396, 2012; inhibition, % at 3.6 µM; 360,000 compounds, 0.13% hits; LRH-1 transfected, 24 h;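 active = inhibition above the mean inhibition of all tested compounds plus 3 SD, cut at about 73% in these data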
COUP-TFII inh – NR2F2 transcriptional activity inhibitors, primary screen, cell-based, luciferase reporter, HEK293T, luminescence; HEK293T NGFI-A luciferase reporter; inhibition, % at 8.6 µM; 370,000 compounds, 0.7% hits;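 active = inhibition above a per-plate cutoff, mean inhibition of test wells between control levels plus 3 SD, cut at about 38% in these data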;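 note: cells cotransfected with COUP-TFII expression vector driving the NGFI-A reporter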
SRC1 inh – SRC1 coactivator transcriptional activity inhibitors, primary screen, cell-based, luminescence | inhibition, % at 3.6 µM | HEK293 GAL4-SRC1 luciferase reporter | Nuclear receptor coactivator 1 (Homo sapiens), Q15788 | AID 588354, 2011 | 360,000 compounds, 0.12% hits;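 active = inhibition above the campaign mean plus 3 SD, with each screening campaign given its own cutoff, cut at about 60% in these data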
Target sequence (Q15788 whole entry, looked up, the tested form may be a part): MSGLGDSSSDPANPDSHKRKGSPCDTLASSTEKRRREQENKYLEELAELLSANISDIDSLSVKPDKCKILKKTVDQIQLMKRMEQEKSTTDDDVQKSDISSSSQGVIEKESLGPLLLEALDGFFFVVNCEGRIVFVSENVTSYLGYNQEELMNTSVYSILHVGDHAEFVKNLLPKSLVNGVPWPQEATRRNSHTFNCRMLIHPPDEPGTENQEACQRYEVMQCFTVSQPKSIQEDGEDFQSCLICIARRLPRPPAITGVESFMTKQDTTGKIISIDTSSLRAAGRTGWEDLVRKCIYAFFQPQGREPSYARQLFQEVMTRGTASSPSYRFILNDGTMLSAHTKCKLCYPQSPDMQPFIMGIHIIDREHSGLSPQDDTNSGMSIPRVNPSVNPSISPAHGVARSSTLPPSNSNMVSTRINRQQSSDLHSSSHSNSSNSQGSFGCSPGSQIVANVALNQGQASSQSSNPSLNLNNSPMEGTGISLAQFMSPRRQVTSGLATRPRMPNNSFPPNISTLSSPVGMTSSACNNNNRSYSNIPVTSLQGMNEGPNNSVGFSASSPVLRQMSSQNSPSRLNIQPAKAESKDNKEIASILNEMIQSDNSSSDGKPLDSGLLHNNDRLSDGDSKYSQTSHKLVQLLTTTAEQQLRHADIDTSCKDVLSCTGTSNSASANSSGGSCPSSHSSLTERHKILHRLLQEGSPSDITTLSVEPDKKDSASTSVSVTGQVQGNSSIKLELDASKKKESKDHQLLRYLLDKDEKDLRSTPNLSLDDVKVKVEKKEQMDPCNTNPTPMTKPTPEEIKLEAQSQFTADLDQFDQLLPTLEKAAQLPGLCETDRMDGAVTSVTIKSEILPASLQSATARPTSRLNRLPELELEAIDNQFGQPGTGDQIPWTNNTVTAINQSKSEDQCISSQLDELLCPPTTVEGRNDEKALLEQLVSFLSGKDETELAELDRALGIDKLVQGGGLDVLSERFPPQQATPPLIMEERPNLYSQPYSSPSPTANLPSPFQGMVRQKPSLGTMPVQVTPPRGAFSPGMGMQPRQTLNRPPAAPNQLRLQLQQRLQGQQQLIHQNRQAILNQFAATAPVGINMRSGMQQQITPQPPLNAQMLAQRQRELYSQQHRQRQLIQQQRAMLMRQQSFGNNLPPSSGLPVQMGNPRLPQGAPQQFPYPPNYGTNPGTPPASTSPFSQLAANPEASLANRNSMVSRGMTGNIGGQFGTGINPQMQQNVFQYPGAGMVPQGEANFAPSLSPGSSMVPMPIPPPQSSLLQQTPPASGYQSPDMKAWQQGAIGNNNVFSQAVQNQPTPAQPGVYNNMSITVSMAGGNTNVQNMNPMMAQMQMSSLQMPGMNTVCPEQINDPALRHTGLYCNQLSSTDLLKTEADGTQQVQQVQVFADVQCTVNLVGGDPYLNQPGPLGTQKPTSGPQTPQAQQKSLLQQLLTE
GalR3 antag conf – GalR3 antagonist hit confirmation, cell-based, fluorescence, triplicate; shares compounds with GalR3 antag; HEK293 GalR3 CNG cAMP biosensor, membrane potential fluorescence; galR3 fused to GalR1 carboxy tail; challenged with forskolin and galanin at EC90; inhibition, % at 3 µM; 1,600 compounds, 59% hits;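 active = inhibition above the primary screen's cutoff, the mean inhibition of all screened compounds plus 3 SD, cut at about 13% in these data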
CNG parental – nonspecific cAMP agonists in parental HEK-CNG cells, counter-screen for GalR3 antagonist project, cell-based, fluorescence, high throughput | shares compounds with GalR3 antag | HEK293-CNG parental cells, cAMP membrane potential fluorescence; normalised: DMSO wells 0%, forskolin wells 100% | activation, % at 3 µM | 1,600 compounds, 10% hits | AID 652268, 2013; in the data active = activation above about 1.3%
Gal4-VP16 ctr – Gal4-VP16 luciferase reporter inhibitors, counter-screen for COUP-TFII antagonist project, cell-based, luminescence, HEK293; shares compounds with COUP-TFII inh; inhibition, % at 8.5 µM; 2,500 compounds, 25% hits; in the data active = inhibition above about 13%
COUP-TFII conf – NR2F2 transcriptional activity inhibitors, confirmation, cell-based, luciferase reporter, HEK293, triplicate; shares compounds with COUP-TFII inh; inhibition, % at 8.5 µM; AID 687008, 2013; 2,500 compounds, 45% hits; HEK293 NGFI-A luciferase reporter, luminescence;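 active = mean inhibition over three repeats above a set limit taken from the earlier primary screen, cut at about 38% in these data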
Each line names hits and unclear results; the compound was inactive in the other large screens (follow-up assays come after a bar, where shown); ! = repeats disagree.

CC(C)c1ccc(NC2CCCN(C(=O)c3n[nH]c4c3CCC4)C2)cc1 (stereo unspecified)	GalR3 antag 31, COUP-TFII inh 38 | GalR3 antag conf 36 | CNG parental inactive | Gal4-VP16 ctr inactive | COUP-TFII conf inactive
Cc1cc(C)cc(-c2c(C(=O)c3ccc(Br)cc3)[nH]c(N)c2C(=O)NCc2ccc(Cl)cc2)c1	none (no result: GalR3 antag, NCOA3 inh, SRC2 inh, LRH-1 inv ag, SRC1 inh)
Cc1nc2ccccc2n1Cc1ccc(Br)cc1	GalR3 antag 83, COUP-TFII inh 58 | GalR3 antag conf 108 | CNG parental inactive | Gal4-VP16 ctr inactive | COUP-TFII conf 50
CC(C)Oc1cccc(C(=O)C2CCCN(Cc3cnc(N4CCOCC4)s3)C2)c1 (stereo unspecified)	GalR3 antag 40, COUP-TFII inh 37 | GalR3 antag conf 30 | CNG parental inactive | Gal4-VP16 ctr inactive | COUP-TFII conf inactive
C[C@@H]1C=CCCO[C@]12C(=O)Nc1ccccc12	none (no result: NCOA3 inh, LRH-1 inv ag, SRC1 inh)
CCCCCC[C@@H](CC)CN(C(=O)Oc1ccccc1)c1ccccc1	none (no result: GalR3 antag, NCOA3 inh, LRH-1 inv ag, SRC1 inh)
CCN(CC)S(=O)(=O)c1ccc(NC(=O)c2ccc(CN3CCOCC3)cc2)cc1	GalR3 antag 101, COUP-TFII inh 71 | GalR3 antag conf 106 | CNG parental inactive | Gal4-VP16 ctr inactive | COUP-TFII conf 64
O=C(N[C@H](Cc1ccccc1)C(=O)N1CCN(CC(=O)N2CCCC2)CC1)[C@H]1O[C@@H](n2ccc(=O)[nH]c2=O)[C@H](O)[C@@H]1O	none (no result: NCOA3 inh, LRH-1 inv ag, SRC1 inh)
N#Cc1ccc(OCC(=O)OCC(=O)Nc2sccc2C(N)=O)cc1	none
CC(C)CN1C(=O)C[C@@]2(C(=O)N(C)c3ccc(NC(=O)c4cc(F)ccc4F)cc32)C1c1ccccc1 (stereo partly specified)	none (no result: GalR3 antag, NCOA3 inh, LRH-1 inv ag, SRC1 inh)
COc1cccc(CN(C)C(=O)c2ccc(OCC(=O)Nc3cccc(C(F)(F)F)c3)c(OC)c2)c1	GalR3 antag 90, COUP-TFII inh 77 | GalR3 antag conf 94 | CNG parental inactive | Gal4-VP16 ctr inactive | COUP-TFII conf 76
Cc1ccc(C2(c3ccc(C)cc3)CC2C(=O)Nc2ccc([N+](=O)[O-])cc2O)cc1 (stereo unspecified)	GalR3 antag 61, COUP-TFII inh 67 | GalR3 antag conf 22 | CNG parental inactive | Gal4-VP16 ctr inactive | COUP-TFII conf inactive
COc1cccc(OCCn2cc(C(C)=O)c3ccccc32)c1	GalR3 antag 27, COUP-TFII inh 49 | GalR3 antag conf 21 | CNG parental inactive | Gal4-VP16 ctr inactive | COUP-TFII conf 43
Fc1ccc(NC(=S)N2CCCN(c3ccc(C(F)(F)F)cn3)CC2)c(F)c1	GalR3 antag 110, COUP-TFII inh 64 | GalR3 antag conf 107 | CNG parental inactive | Gal4-VP16 ctr inactive | COUP-TFII conf 63
Cc1cc(OCC(=O)NC2CC(C)(C)NC(C)(C)C2)c2c(C)cc(=O)oc2c1	none (no result: GalR3 antag) | GalR3 antag conf inactive | CNG parental inactive
CCc1nc2ccccc2c(C(=O)OCC(=O)Nc2cccc(S(=O)(=O)NC3=NCCCCC3)c2)c1C	GalR3 antag 14, COUP-TFII inh 64 | GalR3 antag conf inactive | CNG parental inactive | Gal4-VP16 ctr inactive | COUP-TFII conf inactive
Nc1ncnc2c1ncn2[C@H]1C[C@H](O)[C@@H](CO)O1	none
CC(=O)Nc1cccc(OCC(O)Cn2c(C)nc3ccccc32)c1 (stereo unspecified)	none
COc1ccccc1-[n+]1c(C)cc(/C=C2\Sc3ccccc3N2C)cc1C	GalR3 antag 44, NCOA3 inh 69, LRH-1 inv ag 84, COUP-TFII inh 82, SRC1 inh 62 | GalR3 antag conf 107 | CNG parental inactive | Gal4-VP16 ctr inactive | COUP-TFII conf 89
CC(=O)c1cn(CCOc2cc(C)ccc2C)c2ccccc12	GalR3 antag 84, COUP-TFII inh 55 | GalR3 antag conf 84 | CNG parental inactive | Gal4-VP16 ctr 18 | COUP-TFII conf 63
CC(Sc1nc2ccccc2c(=O)n1CC1CCCO1)C(=O)N(C)Cc1ccccc1 (stereo unspecified)	none
C=CCN(C)CC#Cc1ccc(OC)cc1	none (no result: GalR3 antag, NCOA3 inh, LRH-1 inv ag, SRC1 inh)
Cc1ccc(-n2ncc3c2CCCC3NC(=O)CCC2=NNC(=O)CC2)cc1C (stereo unspecified)	none
CC(=O)OC1CC2C(C)(C)C(=O)C=CC2(C)C2CCC3(C)C(c4ccoc4)OC(=O)C4OC43C12C (stereo unspecified)	none
Cc1cc(C)c(CN2CCN(C(=O)Cn3cnc4c(OCc5ccccc5)ncnc43)CC2)c(C)c1	GalR3 antag 98, COUP-TFII inh 63 | GalR3 antag conf 106 | CNG parental inactive | Gal4-VP16 ctr inactive | COUP-TFII conf 64
CN(C)C(CNC(=O)c1ccc(Cl)c(S(=O)(=O)N2CCCCCC2)c1)c1ccccc1 (stereo unspecified)	GalR3 antag 71, COUP-TFII inh 63 | GalR3 antag conf 88 | CNG parental 1.3 | Gal4-VP16 ctr inactive | COUP-TFII conf inactive
CCCOC(=O)c1ccc(OCC(O)Cn2c(C)nc3ccccc32)cc1 (stereo unspecified)	GalR3 antag 105, COUP-TFII inh 39 | GalR3 antag conf 123 | CNG parental inactive | Gal4-VP16 ctr inactive | COUP-TFII conf inactive
CC(Nc1ncnc2ccccc12)c1ccccc1 (stereo unspecified)	GalR3 antag 96, COUP-TFII inh 71 | GalR3 antag conf 106 | CNG parental inactive | Gal4-VP16 ctr inactive | COUP-TFII conf 61
O=C(Nc1nc(-c2ccccc2)cs1)c1ccccc1NS(=O)(=O)c1ccc(F)cc1	GalR3 antag 17, LRH-1 inv ag 75, COUP-TFII inh 55 | GalR3 antag conf 77 | CNG parental inactive | Gal4-VP16 ctr inactive | COUP-TFII conf inactive

Screens from PubChem.
